This is an account of results in PubChem BioAssay (Tox21).

Each structure is given as a SMILES string. Inconclusive results are not listed. Where a call stands in place of a potency, no number is given. The source made the active and inactive calls. Calls come from the whole dose curve.

The experiment can be described thus: qHTS assay to identify small molecule agonists or antagonists of the thyroid stimulating hormone receptor (TSHR) signaling pathway - wild type cell line counter screen (AID 1259384). The conditions noted are these: HEK293 wild type, cAMP HTRF counter-screen; series mostly up to 92.4 µM; cAMP activity change: at the top concentration. From the text:
U.S. Tox21 Program National Center for Advancing Translational Sciences [NCATS] NIH Chemical Genomics Center [NCGC] U.S. Environmental Protection Agency [EPA] National Institutes of Environmental Health Sciences [NIEHS] National Toxicology Program [NTP] U.S. Food and Drug Administration [FDA] Tox21 Assay Overview: TSHR is the receptor for thyrotropin (thyroid stimulating hormone or TSH), a member of the glycoprotein hormone family. TSH is released by the anterior pituitary gland and is the main regulator of thyroid gland growth and development. Upon binding circulating thyrotropin, a G-protein signal cascade activates adenylyl cyclase and […] cAMP concentration is increased. cAMP is a key second messenger involved extensively in cellular signal transduction pathways associated with the majority of G-protein coupled receptors (GPCRs). The activation of these GPCRs by neurotransmitters, lipids, nucleotides, peptides and hormones results in the activation or the inhibition of plasma membrane-bound adenylate cyclase through heterotrimeric G-proteins. A cell-based TSHR-Hek293 assay can be used to identify TSHR agonists. To eliminate the false positive compounds identified from screening a cell-based TSHR-Hek293 cell line, cAMP assay in a wild type Hek293 cells was used as a counter screening.
Tox21 Assay Protocol Summary: Hek293 cells (wild type) were dispensed at 800 cells/4 uL/well in 1536-well white plates using a Multidrop dispenser. After the assay plates were incubated at a 37 C/5% CO2 incubator for 18 hrs, 23 nL of compounds dissolved in DMSO, positive controls or DMSO only was transferred to the assay plate by a pin tool, followed by 1 ul medium containing Ro20-1724. After 30 min of incubation at room temperature, 2.5 ul/well of cAMP-d2 and 2.5 ul/well of anti-cAMP-cryptate were added respectively into the assay plates using a Flying Reagent Dispenser. The plates were incubated at room temperature for 1 hr. The fluorescence intensity in the plates was measured using an Envision plate reader. Each test compound was measured at 15 concentrations and in triplicates.
As to `OCCOCCOCCOCCOCCO`, the Potency entry is “inactive”.

For the compound `COc1c(Cl)ccc(Cl)c1C(=O)O`, the Potency result is “inactive”.

`CCCCCCCCCCCC(=O)N(C)CC(=O)O`: the Potency result was “inactive”.

For `O=C1OC(=O)c2c(Cl)c(Cl)c(Cl)c(Cl)c21`, the Potency result is “inactive”.

With `NC(N)=S`, the Potency result was “inactive”.

Turning to `C=C1C[C@]23C[C@@]1(O)CC[C@H]2[C@@]12C=C[C@H](O)[C@@](C)(C(=O)O1)[C@H]2[C@@H]3C(=O)O`, the Potency entry was “inactive”.

Take `O=C(Cl)c1ccc(C(=O)Cl)cc1`: the Potency result is “inactive”.

In the case of `CCCN(CCC)C(=O)SCC`, the Potency result was “inactive”.

`c1cnc2c(c1)ccc1cccnc12`: the Potency entry was “inactive”.

Consider `Cc1ccc(C)c(S(=O)(=O)O)c1`, for which the Potency entry is “inactive”.

Regarding `CC/C(C)=N/O`, the Potency result was “inactive”.

On to `CC/C=C(\C(=O)N[C@@H]1C(=O)N2C(C(=O)OCOC(=O)C(C)(C)C)=C(COC(N)=O)CS[C@H]12)c1csc(N)n1`, for which the Potency entry was “inactive”.

As for `O=c1c(O)c(-c2ccc(O)c(O)c2)oc2cc(O)cc(O)c12`, the Potency result is “inactive”.

On to `NC1CCCCC1N` (stereo not given), for which the Potency result was “inactive”.

As to `CC(C)(CO)CO`, the Potency entry was “inactive”.

For `CCCOCC(C)O` (stereo not given), the Potency entry was “inactive”.

For `CC1(C)C(=O)N(Cl)C(=O)N1Cl`, the Potency entry is “inactive”.

`CC(=O)OC(C)(C)C1CC=C(C)CC1` (stereo not given): the Potency entry is “inactive”.

On to `OCC(O)CS` (stereo not given), for which the Potency entry was “inactive”.

As for `CC(COCC(C)OC(=O)c1ccccc1)OC(=O)c1ccccc1` (stereo not given), the Potency entry was “inactive”.

For the compound `COC(=O)OC`, the Potency entry is “inactive”.

For `NC(=O)NC(N)=O`, the Potency result was “inactive”.

Turning to `CS(=O)(=O)c1ccc(Cl)cc1`, the Potency result was “inactive”.

As for `Cc1cccc(C)c1[N+](=O)[O-]`, the Potency entry was “inactive”.

For the compound `Cc1cc(C)cc(O)c1`, the Potency result is “inactive”.

Consider `Cc1ccc(C(C)C)cc1`, for which the Potency result is “inactive”.

As to `Nc1cccc(N)n1`, the “cAMP activity change” value was -0.0613% (inactive).

Take `N#CCC(=O)O`: the Potency entry was “inactive”.

Consider `CC(=O)OC[C@H]1O[C@@](COC(C)=O)(O[C@H]2O[C@H](COC(C)=O)[C@@H](OC(C)=O)[C@H](OC(C)=O)[C@H]2OC(C)=O)[C@@H](OC(C)=O)[C@@H]1OC(C)=O`, for which the Potency result was “inactive”.

Regarding `O=C1C(N(CO)C(=O)NCO)N(CO)C(=O)N1CO` (stereo not given), the Potency entry is “inactive”.

As for `CC(O)CNCC(C)O` (stereo not given), the Potency result was “inactive”.

In the case of `COCN(COC)c1nc(N(COC)COC)nc(N(COC)COC)n1`, the Potency result is “inactive”.

Turning to `Cc1ccc(Cl)cc1`, the Potency entry was “inactive”.

With `O=C(c1ccccc1)c1ccc(O)c(O)c1O`, the Potency result was “inactive”.

As for `Cc1cc(CC(=O)O)n(C)c1C(=O)c1ccc(Cl)cc1`, the Potency entry was “inactive”.

Take `CN1Cc2c(N)cccc2C(c2ccccc2)C1` (stereo not given): the Potency result is “inactive”.

In the case of `CC(=O)CC(=O)N(C)C`, the Potency entry was “inactive”.

In the case of `C=C(C)CC(C)(C)C`, the Potency entry is “inactive”.

Turning to `OC[C@H]1O[C@@H](Oc2ccc(O)cc2)[C@H](O)[C@@H](O)[C@@H]1O`, the Potency result is “inactive”.

For the compound `O=C1CCCCCCCCCCC1`, the Potency result is “inactive”.
